These results are taken from PubChem BioAssay (EPA / NIEHS).

Each structure is given as a SMILES string. Records with an inconclusive call do not appear. Activity calls are given as the source filed them. How the source made its calls, unless noted: active means hit-call score of the fitted dose curve at least 0.9, where 1 is the maximum; inconclusive means response in the unintended direction; inactive means score below 0.9.

By AC50 is commonly meant the concentration at which the activity in the assay is half-maximal.

A short description of test [1]: ATG_TCF_b_cat_CIS: Attagene CIS-FACTORIAL HepG2 Assay for human T-Cell-Factor with beta-catenin (TCF/b-cat) (AID 2282965; active means hit-call score of the fitted dose curve at least 0.9, where 1 is the maximum; inactive means score below 0.9). The following applies: HepG2 TCF/beta-catenin cis-reporter transcription, actives raise or lower the signal. In short, it runs like this: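 Endogenous transcription factor activity is captured through cis-promoter reporter constructs transiently introduced into human HepG2 liver cells. Induced reporter mRNA is measured after 24 h and fitted bidirectionally relative to DMSO.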

Test [2] is described as follows: ATG_TAL_CIS: Attagene CIS-FACTORIAL HepG2 Assay for human TAL Basal Promoter (AID 2282966; active means hit-call score of the fitted dose curve at least 0.9, where 1 is the maximum; inactive means score below 0.9;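 further: background control endpoint measuring basal TAL promoter reporter mRNA not a specific factor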). The following applies: HepG2 Attagene cis-factorial TAL promoter reporter; actives raise or lower the signal. In short, it runs like this: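 Endogenous transcription-factor activity is sensed in HepG2 cells through transfected cis-promoter reporter constructs. After 24 h dosing, reporter transcripts are quantified by RT-PCR and capillary electrophoresis. Gain or loss of signal is fitted relative to DMSO.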

Test [3] is described as follows: ATG_TGFb_CIS: Attagene CIS-FACTORIAL HepG2 Assay for human Transforming Growth Factor (TGF) (AID 2282967; active means hit-call score of the fitted dose curve at least 0.9, where 1 is the maximum; inactive means score below 0.9). The following applies: HepG2 Attagene CIS TGFb reporter, mRNA transcription; actives raise or lower the signal. In short, it runs like this:
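HepG2 cells transiently transfected with cis-promoter-driven multiple reporter units measure endogenous TF activity; reporter mRNA quantified at 24 h by RT-PCR, FAM labeling, HpaI digestion and capillary electrophoresis. Bidirectional fit vs DMSO.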

The nature of test [4]: ATG_VDRE_CIS: Attagene CIS-FACTORIAL HepG2 Assay for human Vitamin D Receptor Element (VDRE) (AID 2282968; active means hit-call score of the fitted dose curve at least 0.9, where 1 is the maximum; inactive means score below 0.9). The settings on record: HepG2 VDRE cis-reporter transcription, actives raise or lower the signal. In short, it runs like this: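 Measures endogenous factor activity through cis-element-driven reporter transcripts in transiently transfected HepG2. Cells are treated 24 h; reporter mRNA is quantified by RT-PCR and capillary electrophoresis; fitting is bidirectional.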

The target of test [5] is Estrogen receptor (Homo sapiens) (UniProt P03372). In words: ATG_ERa_TRANS: Attagene TRANS-FACTORIAL HepG2 Assay for human Estrogen Receptor alpha (ERa) (AID 2282970). The settings on record: HepG2 Attagene TRANS ERa GAL4 reporter, mRNA. In short, it runs like this:
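Transfected HepG2 cells carrying GAL4-UAS-driven reporter units were dosed for 24 hours. Total RNA was reverse-transcribed, reporter sequences PCR-amplified, FAM-labelled, HpaI-digested and resolved by capillary electrophoresis. Increases over DMSO control defined activity.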

Test [6] addresses Steroid hormone receptor ERR1 (Homo sapiens) (UniProt P11474). Briefly: ATG_ERRa_TRANS: Attagene TRANS-FACTORIAL HepG2 Assay for human Estrogen-Related Receptor alpha (ERRa) (AID 2282971). The settings on record: HepG2 Attagene TRANS reporter, ERRa transactivation. In short, it runs like this: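 HepG2 cells were transiently transfected with multiple GAL4-UAS reporter units, then dosed with compound for 24 h. Total RNA was reverse-transcribed, reporter cDNA PCR-amplified and fluorescently labelled, and fragments resolved by capillary electrophoresis; induction was compared with DMSO.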

Test [7] addresses X-box-binding protein 1 (Homo sapiens) (UniProt P17861). Briefly: ATG_Xbp1_CIS: Attagene CIS-FACTORIAL HepG2 Assay for human X-box Binding Protein 1 (XBP1) (AID 2282972; active means hit-call score of the fitted dose curve at least 0.9, where 1 is the maximum; inactive means score below 0.9). The settings on record: HepG2 XBP1 cis-element reporter, Attagene multiplex; actives raise or lower the signal. In short, it runs like this:
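Changes in reporter transcript abundance, read by RT-PCR and capillary electrophoresis, reflect endogenous transcription factor activity. Transfected HepG2 cells received compound for 24 hours; DMSO defined baseline for bidirectional analysis.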

Test [8] in a line: ATG_GAL4_TRANS: Attagene TRANS-FACTORIAL HepG2 Assay for GAL4 (Internal Marker) (AID 2282976). The following applies: HepG2 Attagene TRANS GAL4 internal marker reporter. In short, it runs like this:
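Fluorescence from capillary electrophoresis of labelled RT-PCR products quantifies reporter mRNA induction after 24 h dosing of HepG2 cells carrying transfected GAL4-UAS reporter transcription units. Vehicle DMSO serves as baseline.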

The target of test [9] is Glucocorticoid receptor (Homo sapiens) (UniProt P04150). Briefly: ATG_GR_TRANS: Attagene TRANS-FACTORIAL HepG2 Assay for human Glucocorticoid Receptor (GR) (AID 2282978).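 Further: activators score as hits since higher reporter transcript over DMSO is fitted.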 The settings on record: HepG2 Attagene TRANS GR reporter, mRNA transcription. In short, it runs like this: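 Transient MRTU transfection of HepG2 (GAL4-UAS reporters, exogenous NR-GAL4 chimeras), 24 h dosing. Readout: reporter transcript via RT-PCR + capillary electrophoresis fluorescence. Positive direction vs DMSO baseline.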
Glucocorticoid receptor (Homo sapiens), sequence (P04150 whole entry, looked up, the tested form may be a part): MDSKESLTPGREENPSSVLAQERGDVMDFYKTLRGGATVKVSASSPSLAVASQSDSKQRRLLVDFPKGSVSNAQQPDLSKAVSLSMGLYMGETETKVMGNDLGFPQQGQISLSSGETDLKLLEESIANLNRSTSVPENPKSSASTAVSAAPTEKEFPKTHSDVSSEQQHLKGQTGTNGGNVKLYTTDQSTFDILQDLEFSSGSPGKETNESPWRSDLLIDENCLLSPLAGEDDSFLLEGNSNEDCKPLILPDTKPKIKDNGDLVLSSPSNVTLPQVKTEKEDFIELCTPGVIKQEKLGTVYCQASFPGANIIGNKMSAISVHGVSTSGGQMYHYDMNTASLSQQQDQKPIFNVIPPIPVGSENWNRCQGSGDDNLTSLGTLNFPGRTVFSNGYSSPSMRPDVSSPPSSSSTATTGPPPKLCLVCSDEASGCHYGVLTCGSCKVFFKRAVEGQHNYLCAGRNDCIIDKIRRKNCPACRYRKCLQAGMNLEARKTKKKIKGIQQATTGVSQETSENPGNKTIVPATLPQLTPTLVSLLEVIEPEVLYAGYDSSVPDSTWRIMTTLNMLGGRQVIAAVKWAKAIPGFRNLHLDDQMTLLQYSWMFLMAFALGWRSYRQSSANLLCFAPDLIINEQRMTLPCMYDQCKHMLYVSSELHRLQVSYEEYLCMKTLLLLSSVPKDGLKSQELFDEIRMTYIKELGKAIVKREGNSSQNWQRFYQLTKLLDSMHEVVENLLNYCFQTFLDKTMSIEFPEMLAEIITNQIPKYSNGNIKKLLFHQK

Test [10] deals with Bile acid receptor (Homo sapiens) (UniProt Q96RI1). In words: ATG_FXR_TRANS: Attagene TRANS-FACTORIAL HepG2 Assay for Farnesoid X Receptor (FXR) (AID 2282979).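 Further: hits raise reporter mRNA above DMSO so AC50 marks FXR activation.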 The settings on record: HepG2 Attagene TRANS FXR-GAL4 reporter transcription. In short, it runs like this: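 Chimeric FXR-GAL4 activity in transiently transfected human HepG2 liver cells is scored as induction of reporter mRNA after 24 h of dosing. Detection uses RT-PCR with fluorescent labelling and capillary electrophoresis, with DMSO serving as baseline.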
Bile acid receptor (Homo sapiens), sequence (Q96RI1 whole entry, looked up, the tested form may be a part): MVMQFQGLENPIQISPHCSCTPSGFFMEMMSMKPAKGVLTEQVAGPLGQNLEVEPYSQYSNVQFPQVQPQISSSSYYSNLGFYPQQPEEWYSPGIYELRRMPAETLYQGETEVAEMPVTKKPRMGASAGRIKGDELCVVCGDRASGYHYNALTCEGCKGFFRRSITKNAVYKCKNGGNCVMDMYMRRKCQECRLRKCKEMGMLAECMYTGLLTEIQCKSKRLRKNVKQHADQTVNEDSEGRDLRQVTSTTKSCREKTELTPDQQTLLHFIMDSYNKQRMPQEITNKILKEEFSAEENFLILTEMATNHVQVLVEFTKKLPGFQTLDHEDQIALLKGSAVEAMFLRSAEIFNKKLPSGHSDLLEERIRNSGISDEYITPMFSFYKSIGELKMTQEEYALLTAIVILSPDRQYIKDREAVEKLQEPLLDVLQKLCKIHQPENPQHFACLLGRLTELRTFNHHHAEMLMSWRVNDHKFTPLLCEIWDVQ

A short description of test [11]: ATG_M_06_TRANS: Attagene TRANS-FACTORIAL HepG2 Assay for M06 Transcription Factor (Internal Marker) (AID 2282983). The settings on record: HepG2 Attagene TRANS M06 internal marker reporter. In short, it runs like this: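 Human liver HepG2 cells bearing transiently transfected chimeric NR-GAL4 reporter units were treated with chemicals for 24 h. Total RNA was reverse-transcribed, reporter sequences amplified and labelled, then quantified by capillary electrophoresis. Activity was fitted upward relative to DMSO.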

Test [12] concerns the target Nuclear receptor subfamily 4 group A member 2 (Homo sapiens) (UniProt P43354). Briefly: ATG_NURR1_TRANS: Attagene TRANS-FACTORIAL HepG2 Assay for human Nuclear Receptor Related Protein 1 (NURR1) (AID 2282985). The following applies: HepG2 Attagene TRANS reporter, mRNA readout. In short, it runs like this: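 Measures transcriptional activation by an exogenous NR-Gal4 chimera in transfected HepG2 liver cells. After 24 h, reporter RNA is reverse-transcribed, amplified and resolved by capillary electrophoresis; DMSO defines baseline.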

Test [13] has as its target Nuclear receptor subfamily 1 group I member 3 (Homo sapiens) (UniProt Q14994). Briefly: ATG_CAR_TRANS: Attagene TRANS-FACTORIAL HepG2 Assay for human Constitutive Androstane Receptor (CAR) (AID 2282969).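 Further: activators raise reporter mRNA above DMSO so AC50 marks induction.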 The following applies: HepG2 Attagene TRANS-FACTORIAL CAR reporter. In short, it runs like this:
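Signal is reporter mRNA induction relative to DMSO, measured 24 h after dosing by RT-PCR with fluorescent primer extension and capillary electrophoresis. Human HepG2 liver cells carried transiently transfected chimeric NR-Gal4/GAL4-UAS reporter constructs.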

In test [14] the target is Estrogen-related receptor gamma (Homo sapiens) (UniProt P62508). In words: ATG_ERRg_TRANS: Attagene TRANS-FACTORIAL HepG2 Assay for human Estrogen-Related Receptor gamma (ERRg) (AID 2282977).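 Further: hits increase reporter signal over DMSO so potencies reflect activators.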 The settings on record: HepG2 Attagene TRANS reporter, ERRg transactivation. In short, it runs like this: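 Exogenous NR-Gal4 chimera activity was assessed in HepG2 cells bearing transfected GAL4-UAS reporters. After 24 h dosing, total RNA underwent RT-PCR, fluorescent primer extension and HpaI digestion before capillary electrophoresis, with gain of signal scored against DMSO.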
Estrogen-related receptor gamma (Homo sapiens), sequence (P62508 whole entry, looked up, the tested form may be a part): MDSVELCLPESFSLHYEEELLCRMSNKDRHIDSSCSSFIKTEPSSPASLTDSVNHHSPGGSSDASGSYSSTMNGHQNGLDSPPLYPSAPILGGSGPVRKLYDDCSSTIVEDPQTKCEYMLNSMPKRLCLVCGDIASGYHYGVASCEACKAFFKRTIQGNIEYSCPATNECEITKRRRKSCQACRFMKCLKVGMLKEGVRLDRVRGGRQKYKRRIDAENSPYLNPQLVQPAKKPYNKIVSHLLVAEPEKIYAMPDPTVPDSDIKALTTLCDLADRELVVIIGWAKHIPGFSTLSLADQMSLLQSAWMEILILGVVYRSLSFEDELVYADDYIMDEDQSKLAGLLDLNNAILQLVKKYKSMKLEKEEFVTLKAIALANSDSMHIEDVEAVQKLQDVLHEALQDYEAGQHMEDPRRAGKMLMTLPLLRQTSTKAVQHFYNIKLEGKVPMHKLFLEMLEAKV

The target of test [15] is Androgen receptor (Homo sapiens) (UniProt P10275). In words: ATG_AR_TRANS: Attagene TRANS-FACTORIAL HepG2 Assay for human Androgen Receptor (AR) (AID 2282973). The settings on record: HepG2 Attagene TRANS-FACTORIAL AR reporter transcription. In short, it runs like this: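 Transfected HepG2, 24 h treatment, chimeric NR-Gal4 driving GAL4-UAS reporters. mRNA induction by RT-PCR/capillary electrophoresis fluorescence; DMSO as negative control and baseline.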
Androgen receptor (Homo sapiens), sequence (P10275 whole entry, looked up, the tested form may be a part): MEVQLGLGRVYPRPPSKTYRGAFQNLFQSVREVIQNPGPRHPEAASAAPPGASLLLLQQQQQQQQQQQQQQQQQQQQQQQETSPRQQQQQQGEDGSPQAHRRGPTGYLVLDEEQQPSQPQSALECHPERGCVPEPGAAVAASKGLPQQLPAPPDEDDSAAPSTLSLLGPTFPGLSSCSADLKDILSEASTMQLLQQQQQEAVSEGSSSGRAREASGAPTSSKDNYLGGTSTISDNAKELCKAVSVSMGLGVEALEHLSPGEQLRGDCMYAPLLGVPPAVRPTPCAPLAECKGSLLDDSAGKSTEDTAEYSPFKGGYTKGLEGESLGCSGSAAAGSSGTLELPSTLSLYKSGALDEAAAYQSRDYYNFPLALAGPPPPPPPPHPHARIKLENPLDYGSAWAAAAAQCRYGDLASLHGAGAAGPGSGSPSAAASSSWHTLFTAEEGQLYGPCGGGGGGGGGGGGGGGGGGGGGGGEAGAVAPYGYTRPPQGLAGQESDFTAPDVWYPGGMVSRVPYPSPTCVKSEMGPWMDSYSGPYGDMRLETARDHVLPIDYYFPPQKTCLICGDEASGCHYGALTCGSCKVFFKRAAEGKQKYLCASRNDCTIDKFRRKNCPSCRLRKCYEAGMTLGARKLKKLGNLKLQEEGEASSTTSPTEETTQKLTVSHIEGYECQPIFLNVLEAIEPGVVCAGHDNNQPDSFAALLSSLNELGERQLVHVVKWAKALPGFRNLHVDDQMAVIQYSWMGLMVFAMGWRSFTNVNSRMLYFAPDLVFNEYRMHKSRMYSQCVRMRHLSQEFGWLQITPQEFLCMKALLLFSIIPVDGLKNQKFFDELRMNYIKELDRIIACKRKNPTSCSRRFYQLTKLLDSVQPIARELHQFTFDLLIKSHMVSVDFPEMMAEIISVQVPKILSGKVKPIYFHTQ

The target in test [16] is Oxysterols receptor LXR-beta (Homo sapiens) (UniProt P55055). In words: ATG_LXRb_TRANS: Attagene TRANS-FACTORIAL HepG2 Assay for human Liver X Receptor beta (LXRb) (AID 2282981). The settings on record: HepG2 Attagene TRANS GAL4-LXRb reporter, mRNA. In short, it runs like this: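 After 24 h of chemical treatment, transfected HepG2 cells yield total RNA; reporter cDNA is PCR-amplified, FAM-labelled, HpaI-cut and run on capillary electrophoresis. Signal reflects chimeric LXRb-Gal4 activity on GAL4-UAS reporters.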
Oxysterols receptor LXR-beta (Homo sapiens), sequence (P55055 whole entry, looked up, the tested form may be a part): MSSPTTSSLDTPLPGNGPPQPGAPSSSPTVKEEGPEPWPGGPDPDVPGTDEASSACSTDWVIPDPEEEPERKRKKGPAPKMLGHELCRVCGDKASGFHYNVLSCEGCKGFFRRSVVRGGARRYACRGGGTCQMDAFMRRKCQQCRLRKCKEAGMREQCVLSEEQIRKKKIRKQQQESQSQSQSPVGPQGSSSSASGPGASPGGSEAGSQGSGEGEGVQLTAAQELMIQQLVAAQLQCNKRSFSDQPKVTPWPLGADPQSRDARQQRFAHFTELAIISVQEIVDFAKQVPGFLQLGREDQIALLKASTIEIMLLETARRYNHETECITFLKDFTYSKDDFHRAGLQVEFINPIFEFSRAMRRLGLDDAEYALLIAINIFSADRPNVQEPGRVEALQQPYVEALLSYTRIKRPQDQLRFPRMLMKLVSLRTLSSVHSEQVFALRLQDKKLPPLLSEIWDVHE

The nature of test [17]: ATG_M_19_TRANS: Attagene TRANS-FACTORIAL HepG2 Assay for M19 Transcription Factor (Internal Marker) (AID 2282974). The following applies: HepG2 Attagene TRANS-FACTORIAL M19 internal marker reporter. In short, it runs like this:
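24 h chemical exposure of transiently transfected HepG2 (MRTU library). RNA → oligo(dT) RT → PCR → 6-FAM labelling → HpaI cut → CE fluorescence. Positive-direction fit vs DMSO baseline; background internal-marker readout.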

Test [18] can be described thus: ATG_M_32_TRANS: Attagene TRANS-FACTORIAL HepG2 Assay for M32 Transcription Factor (Internal Marker) (AID 2282984).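 Further: transcript level of a background control reporter unit measured by RT-PCR and capillary electrophoresis.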 The following applies: HepG2 Attagene TRANS M32 internal marker reporter. In short, it runs like this:
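Cell-based TRANS-format assay in HepG2: exogenous chimeric GAL4 reporter units transiently expressed, compounds applied 24 h. Reporter mRNA detected by RT-PCR plus capillary electrophoresis; this readout is an internal background marker.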

The target of test [19] is Hepatocyte nuclear factor 4-alpha (Homo sapiens) (UniProt P41235). Briefly: ATG_HNF4a_TRANS: Attagene TRANS-FACTORIAL HepG2 Assay for human Hepatocyte Nuclear Factor 4 alpha (HNF4a) (AID 2282982). The settings on record: HepG2 HNF4a transactivation reporter, mRNA readout. In short, it runs like this:
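Multiplexed reporter assay: transfected HepG2, 24 h exposure, total RNA → oligo(dT) RT → PCR → 6-FAM extension → HpaI digest → CE fluorescence. DMSO = negative control.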

Estrogen receptor (Homo sapiens), sequence (P03372 whole entry, looked up, the tested form may be a part): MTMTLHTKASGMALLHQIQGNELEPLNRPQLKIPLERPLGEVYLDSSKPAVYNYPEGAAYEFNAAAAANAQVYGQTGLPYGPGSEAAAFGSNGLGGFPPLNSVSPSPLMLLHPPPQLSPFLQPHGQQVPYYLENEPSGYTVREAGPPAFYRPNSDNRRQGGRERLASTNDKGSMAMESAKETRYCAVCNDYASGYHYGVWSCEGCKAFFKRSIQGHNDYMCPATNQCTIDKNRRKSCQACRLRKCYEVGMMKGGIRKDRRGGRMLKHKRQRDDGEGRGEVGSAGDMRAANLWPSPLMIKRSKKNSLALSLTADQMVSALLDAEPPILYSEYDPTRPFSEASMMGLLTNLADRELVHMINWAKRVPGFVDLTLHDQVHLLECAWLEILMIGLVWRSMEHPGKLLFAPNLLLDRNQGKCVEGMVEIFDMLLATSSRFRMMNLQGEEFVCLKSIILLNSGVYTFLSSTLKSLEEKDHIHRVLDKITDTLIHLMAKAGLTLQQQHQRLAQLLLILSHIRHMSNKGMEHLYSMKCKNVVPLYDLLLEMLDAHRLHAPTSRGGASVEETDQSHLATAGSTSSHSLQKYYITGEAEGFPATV
Nuclear receptor subfamily 1 group I member 3 (Homo sapiens), sequence (Q14994 whole entry, looked up, the tested form may be a part): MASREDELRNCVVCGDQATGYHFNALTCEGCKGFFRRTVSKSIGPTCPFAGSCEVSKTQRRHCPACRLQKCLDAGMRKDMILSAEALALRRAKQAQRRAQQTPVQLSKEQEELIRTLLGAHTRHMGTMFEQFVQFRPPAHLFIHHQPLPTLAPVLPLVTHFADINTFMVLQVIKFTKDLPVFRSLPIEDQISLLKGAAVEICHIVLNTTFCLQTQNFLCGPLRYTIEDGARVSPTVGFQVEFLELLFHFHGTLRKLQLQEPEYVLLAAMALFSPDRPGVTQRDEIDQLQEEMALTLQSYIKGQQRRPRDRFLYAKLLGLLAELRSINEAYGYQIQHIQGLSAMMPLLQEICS
Steroid hormone receptor ERR1 (Homo sapiens), sequence (P11474 whole entry, looked up, the tested form may be a part): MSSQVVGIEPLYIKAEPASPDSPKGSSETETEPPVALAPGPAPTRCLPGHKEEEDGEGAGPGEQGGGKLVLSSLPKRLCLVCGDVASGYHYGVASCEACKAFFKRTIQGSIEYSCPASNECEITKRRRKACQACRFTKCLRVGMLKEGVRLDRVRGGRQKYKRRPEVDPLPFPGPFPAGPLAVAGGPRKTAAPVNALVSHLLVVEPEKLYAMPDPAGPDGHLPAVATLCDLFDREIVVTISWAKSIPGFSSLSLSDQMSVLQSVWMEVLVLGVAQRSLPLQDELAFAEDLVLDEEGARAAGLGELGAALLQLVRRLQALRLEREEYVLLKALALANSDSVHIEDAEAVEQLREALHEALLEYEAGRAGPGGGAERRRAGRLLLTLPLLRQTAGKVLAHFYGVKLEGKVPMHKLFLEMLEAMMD
X-box-binding protein 1 (Homo sapiens), sequence (P17861 whole entry, looked up): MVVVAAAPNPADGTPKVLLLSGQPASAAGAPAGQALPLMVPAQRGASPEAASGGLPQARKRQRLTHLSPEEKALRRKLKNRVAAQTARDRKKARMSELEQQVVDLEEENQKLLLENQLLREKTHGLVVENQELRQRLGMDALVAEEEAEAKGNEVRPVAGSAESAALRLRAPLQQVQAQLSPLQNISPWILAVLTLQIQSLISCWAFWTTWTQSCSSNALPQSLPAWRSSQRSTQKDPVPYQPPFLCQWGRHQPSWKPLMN

In the case of `Cc1c([N+](=O)[O-])cc2c(c1[N+](=O)[O-])C(C)(C)CC2(C)C`, the call in test [1], in test [2], in test [3], in [4], in test [5] and in test [6] was inactive. Also, the call in test [7], in test [8], in [9], in test [10] and in test [11] was inactive. In [12], the half-maximal activity concentration (AC50) was 14.6 µM (active).
`CCCCOCC1CO1` (stereo not drawn): the call in test [1], in test [2], in test [3], in [4], in test [13] and in test [6] was inactive. In addition, the outcome in [7], in test [8], in [14] and in test [12] was inactive.
As for `NC(=O)C(F)(F)C(F)(F)F`, the compound was called inactive in test [1], in test [2], in test [3], in test [4], in test [5] and in test [6]. In addition, the outcome in [7], in test [15], in test [8], in [14], in test [9] and in test [10] was inactive. In addition, the compound was called inactive in test [11].
Take `ClC(Cl)(Cl)c1ccccc1`: the compound was called inactive in test [1], in test [2], in [3], in [4], in test [13] and in [7]. The outcome in test [16] and in test [11] was inactive. Also, the AC50 in test [5] is 45.2 µM (active).
On to `Cc1ccc([N+](=O)[O-])cc1C`, for which the compound was classed as inactive in [1], in [2], in [3], in test [4], in test [5] and in [7]. For the same compound, the outcome in test [17], in test [8], in test [10], in test [11] and in test [18] was inactive.
Turning to `CNC(=O)Oc1ccc(N(C)C)c(C)c1`, the result in [1], in [2], in test [3], in test [4], in [13] and in test [5] was inactive. For the same compound, the result in test [7], in test [14], in test [16] and in [18] was inactive.
In the case of `CCCCCCCc1ccc(O)cc1`, the result in test [1], in test [2], in test [3], in [4], in [13] and in test [7] was inactive. The call in test [15], in test [8], in [9], in test [16], in test [11] and in test [18] was inactive.
Take `FC(F)(F)C(F)(C(F)(F)F)C(F)(F)C(F)(F)CC1CO1` (stereo not drawn): the compound was classed as inactive in test [1], in test [2], in test [3], in [4], in test [5] and in test [7]. Further, the compound was classed as inactive in [15], in [9], in [10], in test [16], in [11] and in test [18].
Consider `OCC1CO1` (stereo not drawn), for which the outcome in test [1], in test [2], in test [3], in test [4], in test [5] and in [7] was inactive. In addition, the compound was classed as inactive in test [17], in test [16], in [19], in test [11] and in test [18].
As to `[N-]=[N+]=[N-]`, the call in test [1], in [2], in test [3], in test [4], in [13] and in test [5] was inactive. Further, the result in test [7] and in [11] was inactive. Besides, the AC50 in test [16] is 100 µM (active).
Consider `CC(C)CBr`, for which the call in test [1], in test [2], in test [3], in test [4], in test [5] and in test [7] was inactive. Further, the result in test [15], in test [8], in test [14], in test [10], in test [11] and in test [18] was inactive.
`O=C(O)C=CC(F)(C(F)(F)F)C(F)(F)F`: the compound was called inactive in test [1], in test [2], in [3], in test [4], in test [5] and in test [6]. In addition, the result in test [7], in test [15], in [9], in [16], in test [11] and in test [18] was inactive.
